Most compounds without a hit are left out; they make up all but 9.4% or so of the library.
HttQ103 aggreg = inhibitors of mutant huntingtin aggregate formation in PC12 cells; PC12 HttQ103-GFP aggregates, Acumen cytometry, 40 h; Potency, µM (titrated, usually from 46.1 µM), without a hit: top-dose activity change, negative = inhibition, actives largely listed as inhibitors; actives 1.1% (n = 220,000); AID 1688; note: potency is the fitted concentration of half-maximal effect; % is set by controls: 0 for no effect and ±100 for the full control effect; nearly all actives have a fitted effect of over 60% in size
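Multiplexed with ATP-based cell death, this channel scores GFP aggregates in PC12 cells expressing inducible HTTex1-Q103-GFP. Induction used 100 nM tebufenozide; compounds were tested in concentration series.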
HPGD block = inhibitors of human 15-hydroxyprostaglandin dehydrogenase (HPGD); P15428; purified HPGD, NADH fluorescence kinetic, PGE2 substrate; Potency, µM, for inactives: top-dose activity change, negative = inhibition, usual class: inhibitors; actives 4.3% (n = 150,000); active = well fitted inhibition curve with a large enough effect, not every such curve was filed as active; inconclusive = small, poorly fitted or top-dose-only effect, or another doubt; inactive = no such curve, though single readings can be large or run the other way; note: potency is the fitted concentration of half-maximal effect; % is set by controls: 0 for no effect and ±100 for the full control effect
Target sequence (P15428 whole entry, looked up): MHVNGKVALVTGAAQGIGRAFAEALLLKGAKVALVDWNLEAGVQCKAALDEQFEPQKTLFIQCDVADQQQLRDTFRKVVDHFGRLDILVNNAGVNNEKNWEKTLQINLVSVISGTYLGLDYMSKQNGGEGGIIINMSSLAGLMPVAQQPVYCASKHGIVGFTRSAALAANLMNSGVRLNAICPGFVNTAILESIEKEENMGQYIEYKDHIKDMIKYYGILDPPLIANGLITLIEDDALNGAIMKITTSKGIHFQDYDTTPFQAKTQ
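NADH formation kinetics: reaction with 30 uM PGE2 and 1 mM NAD+ (final), 20 nM enzyme, Tris-HCl pH 8 with Tween 20, after 15 min compound preincubation at room temperature. Fluorescence change, last versus first of five reads.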
IMPase Li inh = cell-permeable IMPase inhibitors with lithium potentiation. CHO-M1 cells, IP1 TR-FRET (IP-One), carbachol + lithium. Potency, µM (doses to about 59.4 µM), for inactives: at the top dose activity, negative = IMPase inhibition, actives largely listed as inhibitors. actives 0.35% (n = 210,000). AID 1457;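 note: IP1 builds up when IMPase is blocked and the TR-FRET signal falls; potency is the fitted concentration of half-maximal effect; plate controls were basal vehicle for no effect and high inhibitor control for full effect; nearly all actives have a fitted effect of over 50% in size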
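Readout is a homogeneous TR-FRET IP1 immunoassay (Ex 320, Em 665 and 620), where raised cytosolic IP1 lowers signal. Cells were CHO-M1 treated 30 min at 37C with test compounds plus a little lithium; AC50 values came from Hill-equation fitting.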
ALDH1A1 inh = inhibitors of human aldehyde dehydrogenase 1A1; P00352; Purified ALDH1A1, NADH fluorescence, propionaldehyde substrate; Potency, µM (titrated, usually from 75.3 µM), for inactives: at the top dose activity, negative = inhibition, actives largely listed as inhibitors; actives 7.3% (n = 220,000); active = well fitted inhibition curve with a large enough effect, not every such curve was filed as active; inconclusive = small, poorly fitted or top-dose-only effect, or another doubt; inactive = no such curve, though single readings can be large or run the other way;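 note: potency is the fitted concentration of half-maximal effect; plate controls were no enzyme wells and a reference inhibitor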
HTT ATP protect = Huntington cell model cytoprotection by ATP luminescence; actives 0.14% (n = 230,000); Potency, µM (titrated, usually from 56.4 µM), for inactives: cytoprotection (ATP increase), actives largely listed as activators; AID 1471; PC12 HTT-Q103 induced, cytoprotection, ATP luminescence, 40 h; note: potency is the fitted concentration of half-maximal effect; % of control where 0% means no effect; nearly all actives have a fitted effect of over 45% in size
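PC12 cells with ecdysone-inducible HTT exon 1 Q103-GFP, induced with 100 nM tebufenozide and co-treated with library compounds in a dose series (1536-well, 1500 cells/well). Cytoprotection read as ATP content by ATPlite luminescence.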
IMPase cell inh = IMPase inhibition in cells | inhibition (IP1 accumulation), % at 46.1 µM | CHO-M1 cells, IP1 accumulation, HTRF TR-FRET ratio | 120,000 tested, under 10 active | P97697 | AID 901; active = well fitted curve in the direction sought with a large enough effect in the signal ratio, not every such curve was filed as active; inconclusive = small, poorly fitted or top-dose-only effect, or a change in a side signal; inactive = no such curve, though single readings can be large or run the other way; the % refers to the signal ratio;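 note: cells stimulated with carbachol in lithium chloride buffer; plate controls were DMSO basal wells for no effect and reference inhibitor wells for full effect; higher means more IMPase inhibition seen as more IP1 and lower FRET ratio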
Target sequence (P97697 whole entry, looked up): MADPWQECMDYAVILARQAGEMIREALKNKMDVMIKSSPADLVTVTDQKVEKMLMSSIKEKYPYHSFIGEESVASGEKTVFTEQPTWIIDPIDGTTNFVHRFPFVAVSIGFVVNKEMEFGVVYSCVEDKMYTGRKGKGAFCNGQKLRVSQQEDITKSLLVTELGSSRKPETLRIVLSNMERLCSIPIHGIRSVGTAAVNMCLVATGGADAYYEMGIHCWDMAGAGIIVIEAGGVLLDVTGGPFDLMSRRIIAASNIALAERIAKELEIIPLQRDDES
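Cellular IMPase inhibition is scored as a rise in cytosolic IP1, detected by competitive TR-FRET between d2-labelled IP1 and a europium anti-IP1 antibody. M1-expressing CHO cells were stimulated with carbachol for 30 min at 37C, with lithium (50 mM LiCl) present in the buffer.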
* marks the source's active call; other numbers are inactive results; ? = inconclusive; · = no result shown; [ ] = remark or other dose. Unless noted, calls come from the whole dose curve; as a rule, active = well fitted curve in the direction sought with a large enough effect; inconclusive = small, poorly fitted or top-dose-only effect, or another doubt; inactive = no such curve, though single readings can be large; an effect the other way counts as inactive or inconclusive.

SMILES	HttQ103 aggreg	HPGD block	IMPase Li inh	ALDH1A1 inh	HTT ATP protect	IMPase cell inh
CCOC(=O)c1ccc(N2C(=O)CC(N(Cc3ccc4c(c3)OCO4)C(=O)Nc3ccccc3)C2=O)cc1 (stereo not drawn)	20%	-9%	30%[38.3 µM]	13µM*	-12%	8
Nc1ncnc2c1ncn2[C@@H]1O[C@H](COP(=O)(O)O)[C@@H](O)[C@@H]1O	·	-11%	1%	13%[20.9 µM]	-3%[40.3 µM]	-9[20.6 µM]
Oc1ccc2ccccc2c1N=Nc1ccccn1	?	32µM*	32%[38.3 µM]	?	-76%	18
N#CC1=C2SCN(Cc3ccco3)CN2C(=O)CC1c1c(F)cccc1Cl (stereo not drawn)	-2%	18µM*	-5%[38.3 µM]	8.9µM*	-11%	-7
CN(C(=S)Nc1cccnc1)c1ccc(O)cc1	?	-8%	9%	14µM*	36%[10 µM]	·
O=C(O)[C@@H]1CS[C@@]2(CCCN(Cc3ccccc3)C2)N1	·	1%	5%	-9%[13.5 µM]	6%[10 µM]	·
Cc1ccc(O)c(C2=NNC(O)(C(F)(F)F)C2)c1 (stereo not drawn)	4%	25µM*	9%[38.3 µM]	9%	0%	-5
CCCOC(=O)/C(=C\C=C\c1ccco1)NC(=O)c1ccccc1	29%	·	17%	20µM*	0%	·
Cc1cc(S(=O)(=O)N2CCN(C(=O)CCC(=O)N3CCOCC3)CC2)ccc1Br	-16%[9.22 µM]	·	·	·	1%[10 µM]	·
CC(/C=C/C=C(\C)C(=O)O[C@@H]1O[C@H](CO[C@@H]2O[C@H](CO)[C@@H](O)[C@H](O)[C@H]2O)[C@@H](O)[C@H](O)[C@H]1O)=C\C=C\C=C(C)\C=C\C=C(/C)C(=O)O[C@@H]1O[C@H](CO[C@@H]2O[C@H](CO)[C@@H](O)[C@H](O)[C@H]2O)[C@@H](O)[C@H](O)[C@H]1O	-2%	·	·	·	?	·
COc1ccc(CN(CC2CCC(C(=O)O)CC2)C(=S)Nc2ccccc2C)cc1 (stereo not drawn)	9%	·	-3%	?	-35%	·
CC(=O)Nc1ccc(NC(=O)c2ccc(NS(=O)(=O)c3cc(C(C)(C)C)ccc3C)cc2)cc1	?	·	9%	?	26%[10 µM]	·
COc1cc(/C=C/C(=O)Nc2cc(S(=O)(=O)N3CCOCC3)ccc2N2CCCC2)cc(OC)c1OC	14%	·	6%	11µM*	-8%[10 µM]	·
CCN(CC)S(=O)(=O)c1ccc(/C=C/C(=O)Nc2ccc(F)cc2F)cc1	-1%	·	·	20µM*	-6%[10 µM]	8
CCNc1ncc2ncc(=O)n(Cc3cccs3)c2n1	·	·	2%	?	-21%	·
CCCCCCNC(=O)c1ccc(Br)o1	-7%	?	-7%	-8%[120 µM]	-45%[96.6 µM]	·
CC(=O)Oc1cccc(N2C(=O)C3C(C2=O)C2C=CC3C23CC3)c1 (stereo not drawn)	26%	-14%	-7%[38.3 µM]	20µM*	0%	-3
CC(=O)N/C(=C/c1ccccc1)C(=O)N1CCCCC1	-5%	·	·	?	-7%[10 µM]	-6
CCCCc1ncc(/C=C(\Cc2cccs2)C(=O)O)n1Cc1ccc(C(=O)O)cc1	11%	·	·	·	-12%	·
Cc1cc(C)c2c(c1)[C@@H]1C=CC[C@@H]1[C@H](c1ccc(S(=O)(=O)N3CCOCC3)cc1)N2	?	25µM*	7%	25µM*	·	·
COc1ccc(N(C(=O)c2cccc(C)c2)S(=O)(=O)c2ccc3c(c2)n(C)c(=O)n3C)cc1	·	·	·	·	·	0
CS(=O)(=O)N(CC(=O)Nc1cccc([N+](=O)[O-])c1)c1cccc(F)c1	-6%[9.22 µM]	·	-1%	3%	-5%[10 µM]	·
Cc1ccc(NC(=O)Cn2cc(C(=O)C3CCCCC3)c3ccccc32)cc1	·	·	·	·	·	-5
Cc1cnc(C(=O)OCC(=O)NC2CCCCCC2)cn1	5%	·	-3%	-2%	-28%	·
Nc1ccn([C@@H]2O[C@H](COC(=O)C34CC5CC(CC(C5)C3)C4)[C@@H](O)[C@@H]2O)c(=O)n1	·	-14%	-4%	-9%[13.5 µM]	-46%[10 µM]	·
CC(C)c1nc(=S)c2ccccc2[nH]1	-14%	?	-14%[38.3 µM]	14µM*	15%	-6
COCCN=C1Sc2nc3cc(C)c(C)cc3cc2CN1Cc1cccs1	-29%[9.22 µM]	·	·	·	-10%[10 µM]	·
CC(C)CC(NC(=O)OCC1c2ccccc2-c2ccccc21)C(=O)O (stereo not drawn)	·	-9%	1%	8.9µM*	·	·
Oc1ccc(/C=N/N2CCOCC2)c(O)c1O	17%	·	12%	7.1µM*	-40%	·

Source: PubChem
